The record followed here is PubChem BioAssay (NCI).

This is part of a sample that, as a whole, favours compounds with a hit. Of some 83,000 tested, about 20% had one in any assay.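 How to read the values: 0–100, growth inhibition (40 = 60% inhibited); 0, no net growth; -100 to 0, cell death (-40 = 40% of starting cells died; -100 = all dead).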 Values without a mark were called inactive. The source made the active and inactive calls. Rule for the calls: active = growth percent below 10; inactive = the rest.

In the first assay the test system is HOP-92 NSCLC. Nature of the assay: NCI-60 one-dose screen, 48 h (100 = growth as untreated, 0 = no growth, -100 = all killed). Conditions: 10 µM unless noted.
`COc1ccc(NC(=O)Cn2c(/C=C/c3cccc([N+](=O)[O-])c3)nc3ccccc3c2=O)cc1`: the growth was -0.339% (active).

Regarding `CC1(C)CC[C@]2(C(=O)Nc3ccc(Br)cc3)CC[C@]3(C)C(=CCC4[C@@]5(C)C[C@@H](O)[C@H](O)[C@@](C)(CO)C5CC[C@]43C)C2C1` (stereo partly specified), the growth is -53.4% (active).

Turning to `N#Cc1c(-c2cccc(Cl)c2Cl)cc(-c2c[nH]c3ccccc23)[nH]c1=O`, the growth was -0.53% (active).

As to `O=c1onc(-c2cc3ccccc3nc2Cl)n1-c1cccc2ccccc12`, the growth is 38.7%.

Take `CCN(CC)CCOc1ccc(Nc2ncc3cc(-c4ccc(O)c(C#N)c4)c(=O)n(C)c3n2)cc1`: the growth was -5.3% (active).

As for `Cc1ccc(NC(=O)[C@]23CCC(C)(C)CC2C2=CCC4[C@@]5(C)C[C@@H](O)[C@H](O)[C@@](C)(CO)C5CC[C@@]4(C)[C@]2(C)CC3)cc1` (stereo partly specified), the growth is -19.6% (active).

On to `N#Cc1c(NCc2ccccc2)n[nH]c1Nc1ccccc1`, for which the growth is 62.3%.

Regarding `CCCSc1nc(NCCc2c[nH]c3ccccc23)c(C#N)c(-c2ccc(OC)cc2)n1`, the growth is 64.7%.

Turning to `O=C(NNc1ccccc1)n1c(=O)c2ccccc2c(=O)n1-c1ccccc1`, the growth was 93.9%.

For the compound `COc1cc(C2CC(c3cc(OC)c(OC)c(OC)c3)=NN2C(C)=O)ccc1OCc1ccc(F)cc1` (stereo unspecified), the growth was 17.3%.

As for `CN1CCN(Cc2ccc(C(=O)Nc3cccc(C#Cc4cccc5[nH]nc(N)c45)c3)cc2C(F)(F)F)CC1`, the growth is -87.7% (active).

`COc1ccc(C(=O)/C=C/c2cccc3ccccc23)cc1S(N)(=O)=O`: the growth was 73%.

With `O=C(/C=C/c1ccc(O)c(O)c1)NC1CCOC1O` (stereo unspecified), the growth is 91.5%.

As to `C=C1CCC2C3(C)COC(c4ccccc4F)OC3CCC2(C)C1CC(O)C1=CCOC1=O` (stereo unspecified), the growth was 55.5%.

With `COc1cc(/C=C/C(=O)c2ccc(C)cc2)ccc1Oc1nc(Nc2ccc(F)cc2)nc(N(C)C)n1`, the growth was 52.7%.

In the case of `COc1cc2oc(-c3cccc(C(=O)Nc4ccc(Cl)cc4)c3)cc(=O)c2c(OCCNC(=O)[C@@H](N)CCC(=O)O)c1OC`, the growth is 63%.

As for `C=C1CCC2C3(C)COC(c4ccc(F)cc4)OC3CCC2(C)C1CC(O)C1=CCOC1=O` (stereo unspecified), the growth was 45.9%.

As to `Cc1ccc(C(SCCNCc2cc(N(C)C)ccn2)(c2ccccc2)c2ccccc2)cc1`, the growth was -25.4% (active).

With `COc1ccc(-c2c(Nn3cnnn3)no[n+]2[O-])cc1`, the growth was 26%.

Take `CC1=C(C(=O)c2ccccc2)C(c2cccc3ccccc23)n2c(nc3ccccc32)N1` (stereo unspecified): the growth was 60.4%.

In the case of `CC1(C)CC[C@]2(C(=O)Nc3ccccc3)CC[C@]3(C)C(=CCC4[C@@]5(C)C[C@@H](O)[C@H](O)[C@@](C)(CO)C5CC[C@]43C)C2C1` (stereo partly specified), the growth was 39.1%.

Turning to `O=C(N/N=C/c1ccc(-c2ccc(O)cc2)o1)c1[nH]c2ccc(Br)cc2c1-c1ccccc1`, the growth is -40.7% (active).

Take `CC(=O)Nc1ccc(-c2cn(-c3cccc(C(=O)Nc4ccc(N5CCN(C)CC5)cc4)c3)nn2)cn1`: the growth was 44.8%.

Regarding `COc1cc2oc(-c3cccc(NC(=O)[C@H](Cc4ccccc4)NC(=O)OC(C)(C)C)c3)cc(=O)c2c(OC)c1OC`, the growth was 61.7%.

The test system of a further assay is NCI-H522 lung. The description is as above. The following applies: 10 µM unless noted.
As to `COc1cc(C2CC(c3cc(OC)c(OC)c(OC)c3)=NN2C(C)=O)ccc1OCc1ccccc1` (stereo unspecified), the growth was 26.8%.

On to `Cc1cc(N=C2NC(=O)CS2)n[nH]1`, for which the growth is 103%.

As to `C=C1CC[C@@H]2[C@]3(C)COC(c4cn[nH]c4-c4ccc(OC)cc4)O[C@@H]3CC[C@@]2(C)[C@@H]1C/C=C1/C(=O)OCC1O` (stereo partly specified), the growth was -18.4% (active).

For `COc1cc2c(c(OC)c1OC)C(=O)CC(c1cccc(NC(=O)c3cc(N)ccc3Cl)c1)O2` (stereo unspecified), the growth is 8.06% (active).

Consider `O=C(N=Nc1c(O)[nH]c2ccc(Cl)cc12)c1ccc2nc(-c3ccccc3)[nH]c2c1`, for which the growth is 8.85% (active).

`CNC(=O)c1cc(Oc2ccc3nc(NC(=O)Nc4cccc(OC(F)(F)F)c4)sc3c2)ccn1`: the growth was 26.6%.

For `COc1cc2c(c(OC)c1OC)C(=O)CC(c1cccc(NC(=O)c3cc([N+](=O)[O-])ccc3Cl)c1)O2` (stereo unspecified), the growth is -27.1% (active).

`COc1ccc(C2=NN(C(C)=O)C(c3ccc(OCc4ccc(Cl)cc4)c(OC)c3)C2)cc1OC` (stereo unspecified): the growth was 28.5%.

Regarding `COc1ccc2cc([C@H](C)C(=O)N/N=C/c3ccc(Br)cc3)ccc2c1`, the growth was 92%.

In the case of `CCCCCCCCc1ccc(C(=O)Nc2ccc(C)cc2C(=O)O)cc1C`, the growth is -0.59% (active).

Regarding `CSc1ccccc1NC(=O)c1ccc2nn(/C(C#N)=C/c3ccccn3)nc2c1`, the growth was -92.7% (active).

In the case of `COCOc1ccc2c(=O)c(C)c(C(=O)N[C@@H](Cc3ccccc3)C(O)C(=O)NCCc3ccc(OC)cc3)oc2c1` (stereo partly specified), the growth is 98.4%.

In the case of `CSc1ccc(C(=O)Nc2ccc3nnn(/C(C#N)=C/c4ccccn4)c3c2)cc1`, the growth is -84.6% (active).

Take `COc1ccc(NC(=O)Cn2c(/C=C/c3cccc([N+](=O)[O-])c3)nc3ccccc3c2=O)cc1`: the growth is 94.4%.

In the case of `CC1(C)CC[C@]2(C(=O)Nc3ccc(Br)cc3)CC[C@]3(C)C(=CCC4[C@@]5(C)C[C@@H](O)[C@H](O)[C@@](C)(CO)C5CC[C@]43C)C2C1` (stereo partly specified), the growth was -31.3% (active).

For the compound `N#Cc1c(-c2cccc(Cl)c2Cl)cc(-c2c[nH]c3ccccc23)[nH]c1=O`, the growth was 70.2%.

Consider `O=c1onc(-c2cc3ccccc3nc2Cl)n1-c1cccc2ccccc12`, for which the growth was 27.8%.

For the compound `CCN(CC)CCOc1ccc(Nc2ncc3cc(-c4ccc(O)c(C#N)c4)c(=O)n(C)c3n2)cc1`, the growth was 83.1%.

Consider `Cc1ccc(NC(=O)[C@]23CCC(C)(C)CC2C2=CCC4[C@@]5(C)C[C@@H](O)[C@H](O)[C@@](C)(CO)C5CC[C@@]4(C)[C@]2(C)CC3)cc1` (stereo partly specified), for which the growth was 12.3%.

Consider `N#Cc1c(NCc2ccccc2)n[nH]c1Nc1ccccc1`, for which the growth was 82.3%.

`CCCSc1nc(NCCc2c[nH]c3ccccc23)c(C#N)c(-c2ccc(OC)cc2)n1`: the growth is 43.8%.

For the compound `O=C(NNc1ccccc1)n1c(=O)c2ccccc2c(=O)n1-c1ccccc1`, the growth is 86.4%.

In the case of `COc1cc(C2CC(c3cc(OC)c(OC)c(OC)c3)=NN2C(C)=O)ccc1OCc1ccc(F)cc1` (stereo unspecified), the growth is 42.1%.

On to `CN1CCN(Cc2ccc(C(=O)Nc3cccc(C#Cc4cccc5[nH]nc(N)c45)c3)cc2C(F)(F)F)CC1`, for which the growth is -64.3% (active).

As for `COc1ccc(C(=O)/C=C/c2cccc3ccccc23)cc1S(N)(=O)=O`, the growth was -67% (active).

As to `O=C(/C=C/c1ccc(O)c(O)c1)NC1CCOC1O` (stereo unspecified), the growth was 75.6%.

With `C=C1CCC2C3(C)COC(c4ccccc4F)OC3CCC2(C)C1CC(O)C1=CCOC1=O` (stereo unspecified), the growth is -50.3% (active).

As for `COc1cc(/C=C/C(=O)c2ccc(C)cc2)ccc1Oc1nc(Nc2ccc(F)cc2)nc(N(C)C)n1`, the growth is 44.8%.

For the compound `COc1cc2oc(-c3cccc(C(=O)Nc4ccc(Cl)cc4)c3)cc(=O)c2c(OCCNC(=O)[C@@H](N)CCC(=O)O)c1OC`, the growth was 82.8%.

Turning to `C=C1CCC2C3(C)COC(c4ccc(F)cc4)OC3CCC2(C)C1CC(O)C1=CCOC1=O` (stereo unspecified), the growth was -28.2% (active).

Turning to `Cc1ccc(C(SCCNCc2cc(N(C)C)ccn2)(c2ccccc2)c2ccccc2)cc1`, the growth was -78.8% (active).

With `COc1ccc(-c2c(Nn3cnnn3)no[n+]2[O-])cc1`, the growth was -14.3% (active).

Regarding `CC1=C(C(=O)c2ccccc2)C(c2cccc3ccccc23)n2c(nc3ccccc32)N1` (stereo unspecified), the growth is 66.5%.

Regarding `CC1(C)CC[C@]2(C(=O)Nc3ccccc3)CC[C@]3(C)C(=CCC4[C@@]5(C)C[C@@H](O)[C@H](O)[C@@](C)(CO)C5CC[C@]43C)C2C1` (stereo partly specified), the growth was 41.6%.

For the compound `O=C(N/N=C/c1ccc(-c2ccc(O)cc2)o1)c1[nH]c2ccc(Br)cc2c1-c1ccccc1`, the growth was -45.9% (active).

As for `CC(=O)Nc1ccc(-c2cn(-c3cccc(C(=O)Nc4ccc(N5CCN(C)CC5)cc4)c3)nn2)cn1`, the growth is 91.8%.

`COc1cc2oc(-c3cccc(NC(=O)[C@H](Cc4ccccc4)NC(=O)OC(C)(C)C)c3)cc(=O)c2c(OC)c1OC`: the growth was 30.3%.
